From PubChem BioAssay (NCI)
Compounds without any hit were thinned out: in the full panel of roughly 79,000, 15% have a hit. Activity calls are given as the source filed them. Cut-off read from the data, not from the text of the source: active = growth inhibition above about 70%; inactive = the rest.

Columns and labels:
[1] = NCI Yeast Anticancer Drug Screen. Data for the wt1 strain (AID 149);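 note: 0% = growth of vehicle-treated wt1 cultures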; conditions: S. cerevisiae wt1 strain (SPY 50644) growth inhibition, stronger effect = higher value
Outline: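 Each compound is tested on wt1 yeast and the loss of growth versus vehicle gives the inhibition value.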

[2] = NCI Yeast Anticancer Drug Screen. Data for the rad50EPP+ strain (AID 151);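 note: 0% = growth of vehicle-treated control cultures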; conditions: S. cerevisiae rad50 mutant strain, stronger effect = higher value
Outline: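 Strain rad50EPP+; compound exposure; % growth inhibition vs vehicle.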

[3] = NCI Yeast Anticancer Drug Screen. Data for the mgt1 strain (AID 153); conditions: S. cerevisiae mgt1 mutant growth inhibition, stronger effect = higher value
Outline: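 Read-out: yeast growth inhibition vs vehicle control. Strain mgt1, drawn from a panel altered in DNA damage repair or cell cycle control.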

[4] = NCI Yeast Anticancer Drug Screen. Data for the rad50 strain (AID 155);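 note: 0% = growth of vehicle-only cultures of the same strain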; conditions: S. cerevisiae rad50 strain growth inhibition, stronger effect = higher value
Outline: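 Vehicle-treated cultures provide the reference for the growth inhibition reported for compound-exposed, repair-deficient yeast.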

[5] = NCI Yeast Anticancer Drug Screen. Data for the mec2-1 strain (AID 157); conditions: S. cerevisiae mec2-1 strain, stronger effect = higher value
Outline: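 Cells of the genetically defined mec2-1 yeast strain are incubated with test compound. Inhibition of growth is calculated against vehicle-treated controls.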

[6] = NCI Yeast Anticancer Drug Screen. Data for the rad14 strain (AID 159);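 note: 0% = growth of vehicle-treated control cultures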; conditions: S. cerevisiae rad14 strain growth inhibition, stronger effect = higher value
Outline: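 Inhibition of growth is reported for a repair-deficient yeast mutant following compound treatment, calculated relative to cultures that received vehicle.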

[7] = NCI Yeast Anticancer Drug Screen. Data for the sgs1 mgt1 strain (AID 161);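 note: 0% = growth of cultures given vehicle only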; conditions: S. cerevisiae sgs1 mgt1 strain, stronger effect = higher value
Outline: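 Inhibition of yeast growth, normalised to vehicle-treated controls, is reported for a strain bearing genetic alterations in DNA damage repair.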

[8] = NCI Yeast Anticancer Drug Screen. Data for the CLN2oe strain (AID 163);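 note: 0% = growth of vehicle-only control cultures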; conditions: S. cerevisiae CLN2oe strain, stronger effect = higher value
Outline: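 Strain altered in cell-cycle control, incubated with compound; growth compared to solvent-treated controls.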

[9] = NCI Yeast Anticancer Drug Screen. Data for the cln2 rad14 strain (AID 165);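 note: 0% = growth equal to vehicle treated cultures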; conditions: S. cerevisiae cln2 rad14 strain, stronger effect = higher value
Outline: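 The screen exposed genetically defined yeast (cln2 rad14) to test compounds and scored growth inhibition relative to vehicle-treated controls.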

[10] = NCI Yeast Anticancer Drug Screen. Data for the bub3 strain (AID 167); conditions: S. cerevisiae bub3 mutant strain, stronger effect = higher value
Outline: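 Mutant yeast screening strain plus compound; vehicle-treated cultures serve as the 0% inhibition reference.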

[11] = NCI Yeast Anticancer Drug Screen. Data for the wt2 strain (AID 169); conditions: S. cerevisiae wt2 strain growth inhibition, stronger effect = higher value
Outline: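 Steps: yeast strain treated with compound; growth recorded; inhibition calculated relative to cultures given vehicle alone.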

[12] = NCI Yeast Anticancer Drug Screen. Data for the mlh1 strain (AID 171);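 note: 0% = growth of vehicle-treated control cultures of the same strain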; conditions: S. cerevisiae mlh1 strain growth inhibition, stronger effect = higher value
Outline: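 Yeast screen: mutant strain plus compound, growth scored against vehicle control wells.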

[13] = NCI Yeast Anticancer Drug Screen. Data for the sgs1 strain (AID 173);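 note: 0% = growth of vehicle-only control cultures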; conditions: S. cerevisiae sgs1 mutant, stronger effect = higher value
Outline: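 Inhibition of yeast growth served as the measure. The mutant strain was treated with each compound, and growth was normalised to cultures receiving vehicle alone.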

[14] = NCI Yeast Anticancer Drug Screen. Data for the mlh1 rad18 strain (AID 175); conditions: S. cerevisiae mlh1 rad18 strain growth inhibition, stronger effect = higher value
Outline: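 Compound-treated yeast growth, normalised to vehicle controls. Strain bears defined DNA repair mutations.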

[15] = NCI Yeast Anticancer Drug Screen. Data for the rad18 strain (AID 177); conditions: S. cerevisiae rad18 mutant growth inhibition, stronger effect = higher value
Outline: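 Inhibition values reflect reduced yeast growth compared with vehicle-treated controls, using a strain engineered with a DNA damage repair defect.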

[16] = at 5.0 µM (retest, dose inferred, filed as 0.5)
[17] = at 50.0 µM (retest, dose inferred, filed as 5.0)

Measured: growth inhibition

c1ccc2cc(OCC3CO3)c(OCC3CO3)cc2c1 (stereo unspecified)
inactive: [1]; at 1.2 µM -21% | [1]; at 3.7 µM -21% | [1]; at 11.0 µM -24% | [1]; at 33.0 µM -16% | [1]; at 100.0 µM -2% | [2]; at 1.2 µM -21% | [2]; at 3.7 µM -4% | [2]; at 11.0 µM 22% | [2]; at 33.0 µM 59% | [3]; at 1.2 µM -43% | [3]; at 3.7 µM -25% | [3]; at 11.0 µM -4% | [3]; at 33.0 µM -21% | [3]; at 100.0 µM 11% | [4]; at 1.2 µM -26% | [4]; at 3.7 µM -21% | [4]; [16] 56% | [4]; at 11.0 µM 3% | [4]; at 33.0 µM 59% | [4]; at 50.0 µM 57.1% | [5]; at 1.2 µM -29% | [5]; at 3.7 µM -18% | [5]; [16] 27% | [5]; at 11.0 µM -29% | [5]; at 33.0 µM 1% | [5]; [17] 67% | [5]; at 50.0 µM 58.8% | [5]; at 100.0 µM 64% | [6]; at 1.2 µM -21% | [6]; at 3.7 µM -8% | [6]; at 11.0 µM 1% | [6]; at 33.0 µM 35% | [8]; at 1.2 µM -10% | [8]; at 3.7 µM -2% | [8]; at 11.0 µM -11% | [8]; at 33.0 µM -6% | [8]; at 100.0 µM 35% | [9]; [16] 14% | [9]; [17] 63% | [9]; at 50.0 µM 60.7% | [10]; at 1.2 µM -22% | [10]; at 3.7 µM -26% | [10]; [16] 19% | [10]; at 11.0 µM -24% | [10]; at 33.0 µM -22% | [10]; [17] 29% | [10]; at 50.0 µM -7.95% | [10]; at 100.0 µM 0% | [11]; at 1.2 µM -38% | [11]; at 3.7 µM -33% | [11]; at 11.0 µM -37% | [11]; at 33.0 µM -19% | [11]; at 100.0 µM 0% | [12]; at 1.2 µM -37% | [12]; at 3.7 µM -32% | [12]; at 11.0 µM -33% | [12]; at 33.0 µM -26% | [12]; at 100.0 µM 14% | [13]; at 1.2 µM -2% | [13]; at 3.7 µM 37% | [15]; at 1.2 µM -8% | [15]; at 3.7 µM 33% | [15]; at 11.0 µM 69%
active: [2]; at 100.0 µM 81% | [4]; [17] 91% | [4]; at 100.0 µM 83% | [6]; at 100.0 µM 82% | [7]; [16] 76% | [7]; [17] 93% | [7]; at 50.0 µM 76.8% | [13]; at 11.0 µM 70% | [13]; at 33.0 µM 82% | [13]; at 100.0 µM 84% | [14]; [16] 84% | [14]; [17] 96% | [14]; at 50.0 µM 81.7% | [15]; at 33.0 µM 86% | [15]; at 100.0 µM 92%

CC(C)(C(=O)NN)c1ccccc1
inactive: [1]; at 1.2 µM 2% | [1]; at 3.7 µM 9% | [1]; at 11.0 µM 34% | [1]; at 33.0 µM 52% | [2]; at 1.2 µM 4% | [2]; at 3.7 µM 25% | [2]; at 11.0 µM 52% | [2]; at 33.0 µM 68% | [3]; at 1.2 µM 4% | [3]; at 3.7 µM 10% | [3]; at 11.0 µM 22% | [3]; at 33.0 µM 54% | [4]; at 1.2 µM 3% | [4]; at 3.7 µM 5% | [4]; [16] 14% | [4]; at 11.0 µM 22% | [4]; at 33.0 µM 40% | [4]; at 50.0 µM 52.9% | [5]; at 1.2 µM 0% | [5]; at 3.7 µM 1% | [5]; [16] 11% | [5]; at 11.0 µM 24% | [5]; at 33.0 µM 53% | [5]; at 50.0 µM 9.5% | [6]; at 1.2 µM -1% | [6]; at 3.7 µM -4% | [6]; at 11.0 µM 3% | [6]; at 33.0 µM 21% | [6]; at 100.0 µM 58% | [7]; [16] 14% | [7]; at 50.0 µM 14.9% | [8]; at 1.2 µM -7% | [8]; at 3.7 µM -1% | [8]; at 11.0 µM 27% | [8]; at 33.0 µM 51% | [9]; [16] 20% | [9]; at 50.0 µM 55.5% | [10]; at 1.2 µM -3% | [10]; at 3.7 µM 0% | [10]; [16] -14% | [10]; at 11.0 µM 34% | [10]; at 50.0 µM 52% | [11]; at 1.2 µM 1% | [11]; at 3.7 µM 10% | [11]; at 11.0 µM 28% | [11]; at 33.0 µM 42% | [12]; at 1.2 µM 3% | [12]; at 3.7 µM 5% | [12]; at 11.0 µM 21% | [12]; at 33.0 µM 46% | [13]; at 1.2 µM 0% | [13]; at 3.7 µM 13% | [13]; at 11.0 µM 41% | [14]; [16] 63% | [14]; at 50.0 µM 62.9% | [15]; at 1.2 µM 2% | [15]; at 3.7 µM 8% | [15]; at 11.0 µM 46%
active: [1]; at 100.0 µM 78% | [2]; at 100.0 µM 85% | [3]; at 100.0 µM 90% | [4]; [17] 99% | [4]; at 100.0 µM 82% | [5]; [17] 95% | [5]; at 100.0 µM 83% | [7]; [17] 98% | [8]; at 100.0 µM 81% | [9]; [17] 88% | [10]; at 33.0 µM 70% | [10]; [17] 97% | [10]; at 100.0 µM 94% | [11]; at 100.0 µM 83% | [12]; at 100.0 µM 91% | [13]; at 33.0 µM 71% | [13]; at 100.0 µM 94% | [14]; [17] 99% | [15]; at 33.0 µM 70% | [15]; at 100.0 µM 92%
